Data from PubChem BioAssay.
Activity calls are given as the source filed them.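 Rule for the calls, unless noted: active = fluorescence slope after compound addition differing from the mean of all screened samples at 99.7% confidence, in either direction; inactive = the rest.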

Assays:
[1] = inhibitors of TNFa-induced NFkB p65 translocation, primary screen, imaging, HUVEC, MLSMR starter and 10KST1 sets (AID 438;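 active = inhibition above 20% together with a positive visual image hit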;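 note: compound added about 3h40 before a 20 min TNFalpha stimulation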;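 for inhibition: signal is the nuclear over cytoplasmic p65 intensity ratio per well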); settings: HUVEC TNFa-induced p65 nuclear translocation; cell count: measured here: nuclei count (cytotoxicity indicator), at 2.08 µM; inhibition: at 2 µM, stronger effect = higher value, 0% TNFa-plus-vehicle, 100% no-TNFa wells
[2] = reduction of polyQ htt aggregates in cells – imaging, exon1htt(103Q)mCFP cells, high-content imaging, primary screen (AID 483;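 active = visual image review flags a hit and inhibition of aggregation exceeds 20%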;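 note: compound exposure lasted 3 days before fixation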;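 for nuclei count: percent of the per-plate median nuclei count of sample wells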); settings: exon1htt(103Q)mCFP cell line, aggregate imaging, at 2 µM; inhibition of aggregation: stronger effect = higher value; nuclei count: measured here: cell count, toxicity
[3] = endothelial E-selectin expression blockers – imaging, HUVEC, immunofluorescence, MLSMR starter and 10KST1 sets, primary screen (AID 487;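 active = visually confirmed hit in the image check and inhibition above 20%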;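 for inhibition: signal is fraction of cell area covered by stained E-selectin grains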;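 for nuclei count: 100% = median nuclei count of all wells on the same plate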); settings: HUVEC TNFalpha-induced E-selectin immunofluorescence imaging, at 2 µM; inhibition: stronger effect = higher value; nuclei count: measured here: cell number, toxicity
[4] = target: Voltage-gated potassium channel subunit beta-2 (Rattus norvegicus) (UniProt P62483); assay: inhibitors of rat Kvbeta2 reductase activity – biochemical, NADPH fluorescence, primary screen (AID 622;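 active = fluorescence slope higher than the sample average by over 3 SD, cut at about -0.22 in these data, passing the limit was not always enough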;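 note: slope of raw intensity against log time taken from 70 to 1610 s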); settings: recombinant KvBeta, 4-cyanobenzaldehyde reduction, at 10 µM, stronger effect = higher value
[5] = target: Voltage-gated potassium channel subunit beta-2 (Rattus norvegicus) (UniProt P62483); assay: enhancers of rat Kvbeta2 NADPH turnover – biochemical, NADPH fluorescence, primary screen (AID 623;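 active = NADPH fluorescence slope more negative than the mean of all samples by about 3 SD, 99.7% confidence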;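 note: fluorescence intensity change per second fitted from 20 to 320 s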); settings: Recombinant KvBeta, NADPH fluorescence decrease slope, 10 min; at 10 µM; stronger effect = lower value
[6] = target: Alpha-2C adrenergic receptor (Homo sapiens) (UniProt P18825); assay: compounds altering alpha2C-coupled GIRK flux – cell-based, HEK293 alpha2C/GIRK1/2, thallium flux, primary screen (AID 624); settings: thallium flux BTC fluorescence, at 10 µM, actives lie on both sides;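 note: slope of fluorescence ratio to pre-addition baseline per second over 15 to 24 s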
[7] = blockers of RIG-like receptor reporter activation – cell-based, Sendai virus stimulus, luciferase, 10K MLSCN set, TLR/RLR signaling modifier project, primary screen (AID 602276;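 active = inhibition at or above 50% at 10 µM; inactive = inhibition below 50%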;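 note: firefly luciferase from ISG56 promoter only with Renilla not read in this screen; 0% = Sendai virus plus DMSO and 100% = medium plus DMSO without virus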); settings: HEK293 RL24 IRF3 luciferase reporter, at 10 µM, stronger effect = higher value
[8] = TLR3 IRF3 reporter activation blockers – cell-based, poly I:C stimulus, luciferase, 10K MLSCN set, primary screen (AID 602277;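 active = inhibition of the reporter signal at or above 50%; inactive = inhibition below 50%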); settings: HEK293-TLR3 RL24 IRF3 luciferase reporter, at 10 µM, stronger effect = higher value

Voltage-gated potassium channel subunit beta-2 (Rattus norvegicus), sequence (P62483 whole entry, looked up): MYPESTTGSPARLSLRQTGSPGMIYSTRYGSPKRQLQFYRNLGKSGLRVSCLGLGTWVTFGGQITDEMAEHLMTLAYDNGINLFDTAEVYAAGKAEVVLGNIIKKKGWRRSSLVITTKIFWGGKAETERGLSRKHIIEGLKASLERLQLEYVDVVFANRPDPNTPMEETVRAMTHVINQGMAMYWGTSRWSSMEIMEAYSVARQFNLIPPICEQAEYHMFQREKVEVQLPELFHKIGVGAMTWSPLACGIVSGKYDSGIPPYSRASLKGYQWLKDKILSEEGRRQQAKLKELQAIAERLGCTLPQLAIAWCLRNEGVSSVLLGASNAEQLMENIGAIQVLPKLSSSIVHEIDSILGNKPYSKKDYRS
Alpha-2C adrenergic receptor (Homo sapiens), sequence (P18825 whole entry, looked up): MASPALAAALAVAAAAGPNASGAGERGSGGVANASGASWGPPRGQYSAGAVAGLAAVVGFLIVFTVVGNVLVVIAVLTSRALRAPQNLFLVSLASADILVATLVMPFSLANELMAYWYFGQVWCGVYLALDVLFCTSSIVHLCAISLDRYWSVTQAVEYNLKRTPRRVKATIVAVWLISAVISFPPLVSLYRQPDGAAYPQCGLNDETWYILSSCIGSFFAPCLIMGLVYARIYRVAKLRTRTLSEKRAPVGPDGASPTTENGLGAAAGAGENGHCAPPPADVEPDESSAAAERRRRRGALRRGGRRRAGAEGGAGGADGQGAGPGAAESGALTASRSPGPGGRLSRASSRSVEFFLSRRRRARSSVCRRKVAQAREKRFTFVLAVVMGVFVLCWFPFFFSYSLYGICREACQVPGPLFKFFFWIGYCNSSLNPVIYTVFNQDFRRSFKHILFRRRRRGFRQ

SMILES | cell count [1] | inhibition [1] | inhibition of aggregation [2] | nuclei count [2] [%] | inhibition [3] | nuclei count [3] [%] | fluorescence slope [4] | NADPH fluorescence slope [5] | slope [6] | inhibition [7] | inhibition [8]
CCSc1nnc(-c2cccs2)o1 | 413 | -4.5% (inactive) | -4.3% (inactive) | 110 | 21.6% (inactive) | 111 | -0.369 (inactive) | -4.4e-05 (inactive) | 0.00573 (inactive) | -21.5% (inactive) | -57.7% (inactive)
Cc1ccc(S(=O)(=O)N2CCN(CCO)CC2)cc1-c1nnc2c3ccccc3c(C)nn12 | 357 | -0.4% (inactive) | -26.9% (inactive) | 102 | 8.6% (inactive) | 81 | -0.609 (inactive) | -1.7e-05 (inactive) | 0.00417 (inactive) | 3.73% (inactive) | 9.83% (inactive)
CCC1CCCCN1CCCNC(=O)CC1Oc2ccc(C)cc2NC1=O (configuration not stated) | 810 | -1.8% (inactive) | 13.7% (inactive) | 105 | -71% (inactive) | 107 | -0.499 (inactive) | -3.5e-05 (inactive) | 0.00565 (inactive) | 5.08% (inactive) | 29.6% (inactive)
O=C(COc1ccccc1)N1CCN(C(=O)c2cccc(F)c2)CC1 | 725 | 1% (inactive) | -0.2% (inactive) | 111 | 7.6% (inactive) | 97.2 | -0.447 (inactive) | -3.8e-05 (inactive) | 0.00634 (inactive) | 8.19% (inactive) | 29.6% (inactive)
Cc1noc(C)c1CSc1nnc2scc(-c3ccc(Cl)cc3)n12 | 339 | -0.4% (inactive) | -18.6% (inactive) | 120 | -88.2% (inactive) | 122 | -0.52 (inactive) | -2.1e-05 (inactive) | 0.00506 (inactive) | -1.42% (inactive) | 6.73% (inactive)
COc1ccc(-c2oc3ncn(CCN4CCOCC4)c(=N)c3c2-c2ccc(OC)cc2)cc1 | 688 | -9.5% (inactive) | 17.4% (inactive) | 75.4 | -16.4% (inactive) | 98 | -0.32 (inactive) | -6.6e-05 (inactive) | 0.00302 (inactive) | 1.98% (inactive) | -0.246% (inactive)
COCCN(C(=O)CCC(=O)Nc1ccccn1)C(C(=O)NC1CCCC1)c1ccc(OC)cc1 (configuration not stated) | 528 | -26.5% (inactive) | 16.1% (inactive) | 105 | -44.5% (inactive) | 92 | -0.395 (inactive) | -9e-05 (inactive) | 0.00514 (inactive) | 1.15% (inactive) | 23.2% (inactive)
